Data: PubChem BioAssay (NCI)
Values joined by “and” are separate entries in the source; they are usually repeats but may differ in a detail not shown here. Equal values may be shown once. About 83,000 compounds went through this panel and 20% of them were active in at least one assay; those are over-represented in the sample as a whole.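 Step 1: grow cells in 96-well plates. Step 2: add test compound at a single concentration. Step 3: incubate 48 h. Step 4: record percent growth.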 Active and inactive are the calls of the source.

system: HCT-15 colon; experiment: NCI-60 one-dose screen, 48 h (100 = growth as untreated, 0 = no growth, -100 = all killed); conditions: 10 µM unless noted
Description: Growth inhibition of the HCT-15 human tumor cell line is measured as a screen for anti-cancer activity. Cells are grown in 96 well plates and exposed to the test compound for 48 hours. Compounds are tested at a single concentration, which is 10^-5 M for most compounds. The reported endpoint is percent growth (GI% or GIPRCNT), where numbers from 0 - 100% represent growth inhibition, and numbers from -100% - 0 represent cell death. For example, a value of 40 represents 60% growth inhibition. A value of 0 means no net growth occurred over the course of the experiment. A value of -40 indicates 40% of cells at the beginning of the experiment died by the end of the experiment. A value of -100 means all cells are dead at the end of the experiment.
NCI-60 Human Tumor Cell Lines Screen was performed using the standard one-dose NCI protocol, which is described in more detail at https://dtp.cancer.gov/discovery_development/nci-60/default.htm.
Compounds with GIPRCNT values below 10 were considered active. Activity score was based on GIPRCNT using the following formula: […]
Score is 0 for GIPRCNT values of 100 or above, 50 for GIPRCNT values of 0, and 100 for GIPRCNT values of -100.

| SMILES | growth |
| --- | --- |
| Cc1ccc(N2CCN(CCC#N)CC2)cc1 | 97.2% (inactive) |
| COc1ccc(N(CC(=O)NCCC[Te]c2ccccc2)C(=O)c2ccccc2)cc1 | 9.28% (active) |
| C#Cc1cccc(Nc2nc(Cl)nc3cc(NC(=O)CF)ccc23)c1 | 35.4% (inactive) |
| C/C(=C(\c1ccc(OCCN2CCOCC2)cc1)c1ccc(OC(=O)Cc2ccccc2)cc1)c1ccc(Cl)cc1 | 91.4% (inactive) |
| N#CCN(CC#N)[N+](=O)[O-] | 108% (inactive) |
| ClC1OC(Cl)(Cl)C(Cl)(Cl)OC1(Cl)Cl (stereo not given) | 106% (inactive) |
| CCCCCCCCCCCCCCCC[N+](C)(C)C | -37.7% (active) and 23.9% (inactive) |
| CN(C)[C@@H]1C(=O)C(C(N)=O)=C(O)[C@@]2(O)C(=O)C3=C(O)c4c(O)ccc(Cl)c4[C@@](C)(O)[C@H]3C[C@@H]12 | 89.6% (inactive) and 105% (inactive) |
| C[C@]12CCc3sc(Nc4ccc(OC(F)(F)F)cc4)nc3C1=CC[C@@H]1[C@@H]2CC[C@]2(C)C(=O)CC[C@@H]12 | 38.3% (inactive) |
| O=C(CBr)OCCOC(=O)CBr | 72.4% (inactive) |
| C=CC[PH+](c1ccccc1)c1ccccc1.C=CC[PH+](c1ccccc1)c1ccccc1.[Pt+2].[S-]c1nc2ccccc2[nH]1.[S-]c1nc2ccccc2[nH]1 | 70% (inactive) |
| CCCC1CCCCC12C(=O)NC(=O)NC2=O (stereo not given) | 94.3% (inactive) and 106% (inactive) |
| CNC(=O)Oc1ccc(Cl)cc1SSc1cc(Cl)ccc1OC(=O)NC | 72.7% (inactive) |
| CCC(=O)C(CC(C)[N+](C)(C)C)(c1ccccc1)c1ccccc1 (stereo not given) | 97.6% (inactive) |
| C=CCOC(=O)C(Br)CC (stereo not given) | 108% (inactive) |
| CC[C@H](C)[C@H](NC(=O)[C@H]1CCCCN1C)C(=O)N(C)[C@H](CCc1nc(C(=O)N[C@@H](Cc2ccccc2)C[C@H](C)C(=O)O)cs1)C(C)C | 27.3% (inactive) |
| CC1(C)N=C(N)N=C(N)N1c1ccc(CCC(=O)Nc2ccc(S(=O)(=O)F)cc2)cc1 | 46.2% (inactive) |
| CCCCOCCOP(=O)(OCCOCCCC)OCCOCCCC | 101% (inactive) |
| O=NN1CCCCC1 | 106% (inactive) |
| Cc1cc(Br)c([N+](=O)[O-])cc1[N+](=O)[O-] | 76.1% (inactive) |

| SMILES | growth |
| --- | --- |
| Cc1nc2ccccc2c(=O)n1-c1ccccc1F | 103% (inactive) |
| CC1=CC(=Nc2ccc(N(CCCl)CCCl)cc2)C=C(C)C1=O | 8.95% (active) |
| S=P(SP(=S)(c1ccccc1)c1ccccc1)(c1ccccc1)c1ccccc1 | 97% (inactive) |
| CSc1cc(/C=C(\C)[C@@H]2C[C@@H]3O[C@]3(C)CCC[C@H](C)[C@H](O)[C@@H](C)C(=O)C(C)(C)[C@@H](O)CC(=O)O2)n(CCNC(=O)OC(C)(C)C)n1 | 37.1% (inactive) |
| CC[C@H](C)[C@H](NC(=O)c1cnccn1)C(=O)N(C)[C@H](C[C@@H](OC(C)=O)c1nc(C(=O)N[C@@H](Cc2ccccc2)C[C@H](C)C(=O)OC)cs1)C(C)C | 6.99% (active) |
| CCC1(CCSC#N)C(=O)NC(=O)NC1=O | 99.6% (inactive) |
| O=C(CCCN1CCC2(CC1)C(=O)NCN2c1ccccc1)c1ccc(F)cc1 | 100% (inactive) and 78.4% (inactive) |
| CCC(=O)C(CC(C)N1CCCCCC1)(c1ccccc1)c1ccccc1 (stereo not given) | 87.2% (inactive) |
| N#CCC(=O)c1ccccc1 | 99.8% (inactive) |
| CC[C@H](C)[C@H](NC(=O)[C@H]1CCCCN1C)C(=O)N(C)[C@H](C[C@@H](OC(C)=O)c1nc(C(=O)NC23C4C5C2C2C3C4C52C(=O)OC)cs1)C(C)C (stereo not given in full) | 9.18% (active) |
| C[C@]12C[C@H](c3ccoc3)OC(=O)[C@H]1CC[C@@]1(C)[C@@H]2[C@H]2C=C[C@]1(O)C(=O)O2 | 101% (inactive) |
| CC[C@H](C)[C@H]1O[C@]2(C=C[C@@H]1C)C[C@@H]1C[C@@H](C/C=C(\C)[C@@H](O[C@H]3C[C@H](OC)[C@@H](O[C@H]4C[C@H](OC)[C@@H](NC)[C@H](C)O4)[C@H](C)O3)[C@@H](C)/C=C/C=C3\CO[C@@H]4[C@H](O)C(C)=C[C@@H](C(=O)O1)[C@]34O)O2 | -70.2% (active) |
| COC(=O)C12C3C4C1C1C2C3C41NC(=O)c1csc([C@@H](C[C@H](C(C)C)N(C)C(=O)[C@@H](NC(=O)[C@H]2CCCCN2C)C2CC2)OC(C)=O)n1 (stereo not given in full) | 12.6% (inactive) |
| CC[C@@H](C)C(=O)O[C@H]1[C@H](O)[C@H]2[C@@H](CN3C[C@@H](C)CC[C@H]3[C@@]2(C)O)[C@@H]2C[C@]34O[C@]5(O)[C@@H](OC(=O)[C@@](C)(O)CC)CC[C@@]3(C)[C@@H]5[C@@H](OC(C)=O)[C@@H](OC(C)=O)[C@H]4[C@@]21O | 109% (inactive) |
| O=[P+](O)c1cccnc1 | 106% (inactive) |
| Cc1cc(N(CCCl)CCCl)ccc1C=Nc1ccc(-c2csc(-c3ccccc3)n2)cc1 | 103% (inactive) |
| CC[C@H](C)[C@H](NC(=O)[C@H]1CCCCN1C)C(=O)N(C)[C@H](C(=O)NC12CC(C(=O)N[C@@H](Cc3ccccc3)C[C@H](C)C(=O)OC)(C1)C2)C(C)C | 101% (inactive) |
| O=C1CCCCC1CN1CCCCC1 (stereo not given) | 99.9% (inactive) |
| O=[N+]([O-])c1ccc2scc3c4ccccc4nc-3c2c1 | -36.7% (active) |
| CC12CCC3C4CCC(=O)C=C4CCC3C1CC1CC(=O)OC12 (stereo not given) | 112% (inactive) |
